Screening data: PubChem, Johns Hopkins Ion Channel Center
A selection: hits, their analogues and other compounds. The true share with any hit is near 1.6%.
KCNQ2 inh: rat KCNQ2 potassium channel inhibitors, primary screen, cell-based, CHO-K1, FluxOR thallium flux, B-score; Potassium voltage-gated channel subfamily KQT member 2 (Rattus norvegicus), O88943; 20 min; stronger effect = lower value; B-score at 10 µM; 310,000 tested, 1.1% active; AID 2156, 2009;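 active = fluorescence ratio B-score at most minus 3 library SDs, with starting brightness B-score within 2 library SDs, cut at about -5.5 in these data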
Target sequence (O88943 whole entry, looked up): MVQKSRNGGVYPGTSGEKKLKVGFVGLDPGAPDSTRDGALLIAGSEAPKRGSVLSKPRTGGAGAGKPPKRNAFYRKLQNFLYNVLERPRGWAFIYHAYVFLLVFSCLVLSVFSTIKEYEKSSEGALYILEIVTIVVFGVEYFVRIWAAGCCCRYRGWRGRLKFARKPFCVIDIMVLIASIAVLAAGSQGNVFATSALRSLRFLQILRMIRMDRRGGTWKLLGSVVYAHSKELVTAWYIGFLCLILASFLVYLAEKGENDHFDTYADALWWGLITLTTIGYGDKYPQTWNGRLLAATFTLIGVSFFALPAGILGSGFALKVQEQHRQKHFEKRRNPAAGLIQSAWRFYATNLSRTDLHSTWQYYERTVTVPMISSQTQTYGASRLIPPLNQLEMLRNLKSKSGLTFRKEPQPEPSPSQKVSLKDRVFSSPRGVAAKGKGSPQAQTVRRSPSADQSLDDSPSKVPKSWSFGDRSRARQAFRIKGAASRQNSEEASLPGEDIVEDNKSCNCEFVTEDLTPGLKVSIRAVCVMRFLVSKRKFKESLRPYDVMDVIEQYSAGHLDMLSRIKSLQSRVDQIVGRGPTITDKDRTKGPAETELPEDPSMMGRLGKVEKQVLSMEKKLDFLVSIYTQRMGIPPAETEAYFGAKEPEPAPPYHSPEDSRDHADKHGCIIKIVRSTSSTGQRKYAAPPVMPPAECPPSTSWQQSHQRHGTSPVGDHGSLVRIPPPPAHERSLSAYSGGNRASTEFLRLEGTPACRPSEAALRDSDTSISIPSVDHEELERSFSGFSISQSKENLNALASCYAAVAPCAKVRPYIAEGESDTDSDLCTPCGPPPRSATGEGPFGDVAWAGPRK
KCNQ2 pot: potentiators of rat KCNQ2 potassium channel; Potassium voltage-gated channel subfamily KQT member 2 (Rattus norvegicus), O88943; CHO-K1 KCNQ2, FluxOR thallium flux fluorescence; stronger effect = higher value; B-score at 10 µM; 310,000 tested, 0.54% active; AID 2239, 2010;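 active = fluorescence ratio B-score at least 3 SD of library B-scores, with initial fluorescence B-score within 3 of them, cut at about 5.3 in these data; same plate scores as AID 2156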;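 also: B-score of peak minus minimum over baseline fluorescence ratio after K+ and Tl+ stimulus; positive B-score means potentiation of KCNQ2 with more thallium influx and brighter signal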
Starred values were filed as active, the others as inactive; i = inactive; . = no result given.

SMILES	KCNQ2 inh	KCNQ2 pot
Cc1cc(-c2nc(C)c(C(=O)NN)s2)no1	i	0.6
CCN1CCN(c2ccc(S(=O)(=O)N3CCCCC3)cc2NC(=O)c2cccc(C(F)(F)F)c2)CC1	i	.
CC(C)(C)C(=O)Nc1ccccc1C(=O)NCc1cccnc1	i	0.58
Cc1c([N+](=O)[O-])cc(C(=O)Oc2cccc(C(=S)N3CCOCC3)c2)cc1[N+](=O)[O-]	i	.
O=C(O)c1ccc(S(=O)(=O)c2ccc3c(c2)C(=O)N(c2ccc(O)cc2)C3=O)cc1	i	1.82
CC(C)NC(=O)NC(=O)COC(=O)c1cccc(OC(F)F)c1	i	1.9
COCc1nnc(NC(=O)c2ccccc2Oc2ccccc2)s1	-6.14*	-6.14
Cc1onc(-c2c(F)cccc2Cl)c1C(=O)OCC(=O)NC(c1ccccc1)c1ccccc1	-5.58*	-5.58
COC(=O)c1c(NC(=O)c2ccc(C)c(S(=O)(=O)Nc3ccccc3C)c2)sc2c1CCCC2	i	.
c1ccc(Nc2nc(NCC3CCCO3)c3ccccc3n2)cc1 (stereo not drawn)	i	.
Cc1oc2c(c(C)cc3oc(=O)c(CC(=O)N[C@@H](CCCNC(N)=O)C(=O)O)c(C)c32)c1C	i	0.08
Cc1cc(=O)[nH]c(SCC(=O)N2CCCc3ccccc32)n1	-6.18*	-6.18
O=C(c1cc(-c2cccc(Cl)c2)nc2ccccc12)N1CCCC1	-8.08*	-8.08
Cc1cc(=S)nc(-c2ccccn2)[nH]1	i	2.42
Cc1ccc(S(=O)(=O)Nc2nc3ccccc3nc2Nc2cccc(S(=O)(=O)N3CCCC3)c2)cc1	i	.
Cn1c(=O)c2c(SCC(=O)N3CCOCC3)nc(C3CCCCC3)nc2n(C)c1=O	i	3.77
CN(C(=O)c1cccc(C(F)(F)F)c1)C1CCCc2ccccc21 (stereo not drawn)	-5.77*	-5.77
O=C(CSc1nncs1)Nc1ccc(S(=O)(=O)N2CCCC2)cc1	i	0.64
Cc1ccc2c(c1)N(C(=O)CCC(=O)N1CCC(C(N)=O)CC1)CCO2	i	0.02
COC(=O)C1Cc2c([nH]c3ccccc23)CN1C(C)=O (stereo not drawn)	i	0.94
C/C(=N/NC(=O)CNC(=O)COc1ccccc1)c1ccc(Cl)cc1	i	0.22
O=C(NCCc1cn2ccccc2n1)c1cc(COc2ccc3ncccc3c2)on1	-6.04*	-6.04
CCO/C(C)=N/n1c2nc3ccccc3nc2c2c(=O)n(Cc3ccccc3Cl)c(C)nc21	-8.38*	-8.38
CCOC(=O)c1sc(=S)n(C)c1NC(=O)c1ccccc1C	i	.
COc1ccc(O)c(C(=O)c2coc(=N)c(C(=O)Nc3ccc(SC(F)F)cc3)c2)c1	i	.
SMILES	KCNQ2 inh	KCNQ2 pot
CC(Oc1ccc(Cl)cc1Cl)C(=O)NC(=S)N1CCc2ccccc21 (stereo not drawn)	i	9.31*
O=C(CN(c1ccccc1)S(=O)(=O)c1ccc(Cl)cc1)Nc1cccnc1	i	0.5
CCOC(=O)c1c(NC(NC(C)=O)C(Cl)(Cl)Cl)sc2c1CCCC2 (stereo not drawn)	-6.48*	-6.48
O=C(Nc1ccc(Cl)c(Cl)c1)Nc1ccccc1O	i	10.8*
CCn1c(=O)c([N+](=O)[O-])c(Cl)c2ccccc21	-6.65*	-6.65
O=C(CSc1ccc(Br)cc1)Nc1ccccc1N1CCOCC1	i	.
CCCC1S/C(=N/N=C/c2ccc(OC)cc2)N(Cc2ccc(OC)cc2)C1=O (stereo not drawn)	i	.
CC(=O)c1ccc(NC(=O)c2ccc3nc(-c4ccco4)c(-c4ccco4)nc3c2)cc1	i	.
CCCC(=O)N(C1CC(C)C(C#N)(C#N)C1(C#N)C#N)N(C)C (stereo not drawn)	i	11.2*
C=CCOc1ccc(C2=NOC(C(=O)Nc3ccc4c(c3)OCCO4)C2)cc1OC (stereo not drawn)	i	1.4
CCN(C(=O)CCN1C(=O)S/C(=C\c2ccccc2)C1=O)C1CCS(=O)(=O)C1 (stereo not drawn)	i	.
COc1cc(N/N=C(\C)c2ccc(O)c(C)c2)nc(-c2ccccc2)n1	i	.
Cc1ccc(-c2nn(-c3ccccc3)cc2CO)cc1	i	.
CCN(c1ccc(C)cc1)S(=O)(=O)c1nnc(NC(=O)c2ccco2)s1	i	1.24
Cc1cc(NC(=O)CSc2nc(C)c(C)c(=O)[nH]2)no1	i	.
O=C(CSc1nc2ccccc2[nH]1)N1CCCCC1	i	0.33
O=[N+]([O-])c1ccc(NCCc2ccccc2)c(Br)c1	i	.
CCCCn1c2c(c(=N)c3ccccc31)CCC2	i	.
O=C(Cc1cccs1)NCCSc1c(-c2ccc(Cl)cc2)[nH]c2ccccc12	-7.07*	-7.07
O=c1cc(C(F)(F)F)[nH]c2c(OC(F)(F)F)cccc12	i	.
CCCCCNC(=O)c1ccc2c(=O)n(CC3CCCO3)c(=S)[nH]c2c1 (stereo not drawn)	i	0.82
Oc1c(CN2CCCCC2)cc(Br)c2cccnc12	i	8.37*
C=CCn1cnc2c(c1=O)c1nc3ccccc3nc1n2/N=C/c1cc(OC)c(OC)c(OC)c1	-7.86*	-7.86
CC(C)S(=O)(=O)C1=NSC2=NC(=O)/C(=C\c3ccc(-c4ccccc4)o3)C(=N)N21	-5.94*	-5.94
Cc1cc2cccc(C)c2nc1SCC(=O)NCC1CCCO1 (stereo not drawn)	i	0.98
SMILES	KCNQ2 inh	KCNQ2 pot
COc1ccc(CNC(=O)Nc2cccs2)cc1OC	i	1.92
O=C(NC1=C(NC2CCS(=O)(=O)C2)C(=O)c2ccccc2C1=O)c1ccccc1 (stereo not drawn)	i	6.23*
COC(=O)C1=C(C)N(c2cccc(C)c2)C(=O)/C1=C\c1cccs1	-6.71*	-6.71
Brc1ccc(CNc2cc3c(cc2Br)OCCO3)cc1	i	0.02
CCOc1cc(CNCc2ccccn2)cc(Cl)c1OCC	i	.
COc1cccc2sc3ccc(C#CC4(O)CCCCC4)cc3c(=O)c12	-6.7*	-6.7
CCCCSc1nc(C)cc(SCC(=O)N/N=C/c2cccc(OC)c2O)n1	i	6.35*
O=C(c1ccc2ccccc2c1)N1CCN(c2ccccc2)CC1	-5.58*	-5.58
COc1ccccc1NC(=O)CS(=O)(=O)c1cn(CC(=O)N2CCCC2)c2ccccc12	i	.
CCOC(=O)c1c(N)sc(N)c1C(=O)OCC	i	9.73*
Cc1ccc(/C=C/C(=O)NCCc2cccc(Cl)c2)o1	i	.
COc1cccc(N2CCN(C(=O)CN(c3cc(C)cc(C)c3)S(=O)(=O)c3c(C)noc3C)CC2)c1	i	.
O=C(Nc1ccccc1)c1cccc(S(=O)(=O)Oc2ccc([N+](=O)[O-])cc2)c1	i	.
O=C(Nc1ccc(F)cc1)c1cnc(-c2ccccc2)nc1-c1ccccc1	i	.
CCc1ccccc1N1CCN(S(=O)(=O)c2cc(OC)ccc2OC)CC1	-7.06*	-7.06
Cc1cc(Oc2ccc(C)c(Cl)c2)nc(SCC(=O)c2ccccc2)n1	i	6.98*
Cc1cccc(Cc2cnc(N3C(=N)SC(C)C3=O)s2)c1 (stereo not drawn)	i	6*
CC(C)c1ccc(OCc2ccc(C(=O)N3CCN(c4ccccn4)CC3)cc2)cc1	-7.5*	-7.5
CCOC(=O)CSc1c(-c2ccc(Cl)cc2)[nH]c2ccccc12	i	.
COc1ccc(CCNC(=O)CSc2nnc3ccccn23)cc1	i	1.27
CN1CCN(C(=S)NC(=O)c2ccccc2Br)CC1	i	.
Cc1ccc(/C=C2/NC(=O)N(Cc3ccccc3F)C2=O)s1	i	.
CCCCc1nc(SCCOC)c2c(=O)n(C)c(=O)n(C)c2n1	i	2.04
